Assay outcomes (PubChem BioAssay)
Compounds with a hit are over-represented: about 3.5% of the library has one in this group of screens.
MITF primary: blocks human microphthalmia-associated transcription factor | O75030 | AlphaScreen MITF homodimerization, bead proximity signal | inhibition, % at 2.6 µM | 650,000 tested, 0.91% active | AID 1259374; in the data active = inhibition above about 50%;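 note: 0% = vehicle wells with protein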
Target sequence (O75030 whole entry, looked up): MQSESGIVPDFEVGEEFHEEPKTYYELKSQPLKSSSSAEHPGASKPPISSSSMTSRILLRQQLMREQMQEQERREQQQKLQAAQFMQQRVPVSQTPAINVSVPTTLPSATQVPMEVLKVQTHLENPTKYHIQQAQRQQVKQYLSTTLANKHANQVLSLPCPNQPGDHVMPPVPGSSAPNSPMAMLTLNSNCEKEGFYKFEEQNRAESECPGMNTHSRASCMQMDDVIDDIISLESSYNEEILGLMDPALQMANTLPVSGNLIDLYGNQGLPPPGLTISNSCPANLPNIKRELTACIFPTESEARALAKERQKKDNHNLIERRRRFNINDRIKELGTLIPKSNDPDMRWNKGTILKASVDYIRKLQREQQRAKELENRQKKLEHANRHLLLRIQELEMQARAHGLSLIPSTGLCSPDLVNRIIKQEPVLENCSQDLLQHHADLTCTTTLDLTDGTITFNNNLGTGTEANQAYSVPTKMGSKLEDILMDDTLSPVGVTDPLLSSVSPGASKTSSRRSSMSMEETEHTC
FBW7 activator: activators of human E3 ligase FBW7; Q969H0; AlphaScreen FBW7–phospho-cyclin E peptide binding, activator screen; normalized activity (activation), % at 26.1 µM; 650,000 tested, 0.13% active; AID 1259310; in the data active = normalized activity above about 1.9%;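 note: purified mutant Fbw7 with reduced substrate affinity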
GPR151 ag: activates the human receptor GPR151; Q8TDV0; PathHunter beta-arrestin GPR151 cells, luminescence; activation, % at 11.2 µM; 650,000 tested, 1% active; in the data active = activation above about 4.9%;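 note: 0% = median of compound wells and 100% = cells with positive control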
TEAD-YAP block: TEAD-YAP interaction inhibition; HEK-TIYL cells, TEAD-Gal4/YAP UAS-luciferase luminescence; inhibition, % at 9.12 µM; 640,000 tested, 1.4% active; AID 1259422; in the data active = inhibition above about 32%;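 note: 0% = median of test compound wells and 100% = reference inhibitor wells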
MITF confirm: human MITF inhibition, confirmation. shares compounds with MITF primary. AlphaScreen MITF homodimerization, biotin/His-MITF beads. inhibition, % at 2.6 µM. 4,700 tested, 16% active;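 active = inhibition above a cutoff derived from the DMSO control wells, cut at about 28% in these data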;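 note: 0% = MITF dimer wells with DMSO only; inhibitors lower the bead chemiluminescence by keeping MITF from dimerizing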
AS interf DR: counter-screen: compounds optically interfering with AlphaScreen. shares compounds with MITF primary. IC50, µM. AlphaScreen optical interference counterscreen, cell-free. 480 tested, 6% active; call rule not given here
AlphaScreen intf2: counter-screen: compounds optically interfering with AlphaScreen; shares compounds with MITF primary; LysRS AlphaScreen counterscreen, signal interference, triplicate; 4,700 tested, 7.6% active; inhibition, % at 2.6 µM; AID 1259376;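 active = inhibition above a cutoff derived from the DMSO control wells, cut at about 30% in these data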
Active calls of the source: *; . = not tested or not shown; ! = not confirmed by another sample.

SMILES	MITF primary	FBW7 activator	GPR151 ag	TEAD-YAP block	MITF confirm	AlphaScreen intf2	others
COc1cc(CN2CCN(Cc3ccccc3C(F)(F)F)CC2)cc(OC)c1O	68*	0	-1	-1	2	23
CCN1CCN(CCCNC(=O)COc2ccc3c(c2)C(=O)CC(C)(C)O3)CC1	57*	0	1	6	-1	10
O=C(NNC(=S)Nc1ccccc1C(F)(F)F)c1ccccn1	113*	-1	-2	-37	104*	100*
CCn1c(SC)nnc1C1CCCN(Cc2cccnc2)C1 (centres undefined)	-4	0	0	9	.	.
CCN1CCN(CCCOc2ccccc2-c2ccccc2)CC1	60*	0	1	11	7	10
Cc1cccc(CN2CCC(N(C)CC3COCCO3)CCC2=O)c1 (centres undefined)	-12	0	1	0	.	.
O=C(CCC(=O)c1cccs1)NNC(=O)Cc1c[nH]c2ccccc12	-2	0	-1	6	.	.
COc1ccc(Cl)cc1NC(=O)CN1CCN(CC(=O)c2ccco2)CC1	53*	0	1	1	8	12
O=C1C(=O)N(CC2CCCO2)C(c2ccco2)/C1=C(/O)c1ccc(Cl)cc1 (centres undefined)	53*	0	0	-17	7	10
COC(CNC(=O)CN1C(=O)/C(=C/c2ccccc2)Oc2ccc(C(C)(C)C)cc21)OC	11	0	3	1	.	.
COCCNCCOCCOc1ccc(C)cc1[N+](=O)[O-]	58*	0	-1	-8	11	10
Cc1nc(NCCCN2CCOCC2)c2c3c(sc2n1)CCCC3	74*	0	-1	1	-16	1
Cc1cc(C)c(OCC(O)CN2CCN(Cc3ccc4c(c3)OCO4)CC2)c(C)c1 (centres undefined)	52*	0	-1	-1	-5	-7
O=C(C1CCN(Cc2cccc(O)c2)CC1)N1CCN(c2ccccc2F)CC1	76*	1	0	4	-9	-8
Cc1ccc(C)n1-c1ccc(C(=O)NCc2cccnc2)cc1	15	1	-2	2	.	.
O=C1c2ccccc2C(=O)N1c1cc([N+](=O)[O-])ccn1	10	1	-2	6	.	.
COc1cccc(NC(=O)c2nn(C)c(C(=O)Nc3cccc(OC)c3)c2[N+](=O)[O-])c1	1	0	1	-4	.	.
CCOC(CCn1c(SCC(=O)N2CCN(c3ccccc3)CC2)nc2ccccc2c1=O)OCC	10	0	0	17	.	.
COc1ccc(CN2CCN(C(=O)c3cccs3)CC2)cc1Br	67*	0	-1	-9	3	9
OC(CN1CCN(Cc2ccccc2)CC1)CN1c2ccccc2Sc2ccccc21 (centres undefined)	56*	-1	3	5	6	0
Cc1nc2ccccn2c1-c1csc(Nc2ccc(S(N)(=O)=O)cc2)n1	5	0	0	-3	.	.
CCC(CC)NC(=O)c1ccc(Cl)cc1[N+](=O)[O-]	74*	0	-1	5	1	9
O=C(CSc1ccccc1)Nc1cccc(F)c1	4	0	-1	-48	.	.
O=C1N[C@@H](COCc2ccccc2)C(=O)N2CCN(C(=O)OCc3ccccc3)C[C@H]12	-8	0	0	3	.	.
OCCC1CN(Cc2ccccc2C(F)(F)F)CCN1C1CCCC1 (centres undefined)	0	0	2	2	.	.
SMILES	MITF primary	FBW7 activator	GPR151 ag	TEAD-YAP block	MITF confirm	AlphaScreen intf2	others
C/C(=N\NC(=O)CC1=NNC(=O)C1)c1ccco1	51*	0	0	-1	36*	-2	AS interf DR=>6.5
COc1ccc(OC)c(CN2CCN(C(=O)c3cccnc3)CC2)c1	59*	1	-2	-5	6	18
COc1ccc(C2C(C#N)=C(N)N(N(C)C)C3=C2C(=O)CCC3)cc1 (centres undefined)	-4	0	2	11	.	.
Cc1ccc(C2CC(C(F)(F)F)n3nc(C(=O)Nc4ccc(Cl)c(Cl)c4)c(Cl)c3N2)cc1 (centres undefined)	3	0	1	-4	.	.
O=C1N(CC2CC2)CCN1c1ccc(C(F)(F)F)cn1	55*	1	1	-51	6	14
S=c1[nH]nc(-c2cccnc2)n1/N=C/C=C/c1ccco1	71*	0	0	1	77*	2	AS interf DR=>6.5
O=C1CCCN1CCCn1c(=S)[nH]c2cc3ccccc3cc2c1=O	66*	0	-1	1	0	17
